Values without a mark were called inactive.
System: Vero E6 infected with SARS-CoV-2
Experiment: inhibition of SARS-CoV-2 cytopathic effect; higher = more antiviral protection, active = above 15
Details: 48 h

SMILES	inhibition of SARS-CoV-2 cytopathic effect (1 nM) [%]	inhibition of SARS-CoV-2 cytopathic effect (8.33 nM) [%]	inhibition of SARS-CoV-2 cytopathic effect (100 nM) [%]	inhibition of SARS-CoV-2 cytopathic effect (833.33 nM) [%]	inhibition of SARS-CoV-2 cytopathic effect (10000 nM)
CCC(=O)NC[C@H](Cc1ccc(OCCc2nc(-c3ccccc3)oc2C)cc1)N/C(C)=C\C(=O)c1ccc(C(F)(F)F)cc1	-1.03	0.69	0.66	1.86	5.34%
CC(=O)Nc1cccc2c1c(Sc1ccc(Cl)cc1)c(C)n2CC(=O)O	-2.31	-3.4	-2.21	-0.59	-0.66%
CCCCN1CCC(CCC(=O)c2cc(Cl)c(N)cc2OC)CC1	-0.14	-0.19	-0.31	-1.87	-3.77%
COc1cc(/C=C2\CCC/C(=C\c3ccc(O)c(OC)c3)C2=O)ccc1O [cyclovalone]	-0.89	0.77	2.28	6.64	29.5% (active)
CCCc1c2oc(C(=O)O)cc(=O)c2cc2c(=O)cc(C(=O)O)n(CC)c12 [nedocromil]	2.42	1.24	0.71	1.06	0.79%
CCN[C@@H](C)Cc1cccc(C(F)(F)F)c1 [dexfenfluramine]	1.76	-0.09	2.9	-3.54	0.8%
CC(=O)c1ccc2c(c1)N(CCCN(C)C)c1ccccc1S2 [acepromazine]	-0.95	1.58	-2.17	-3.24	-1.2%
